Tb PYK inh = T. brucei pyruvate kinase inhibition. hit rate 0.12% among 410,000. AID 624173. Potency, µM (series often up to 76.8 µM), for inactives: top-dose activity, negative = inhibition, hits mostly inhibitors. TbPYK enzyme, Kinase-Glo Plus ATP luminescence, 45 min. Q57TT1; note: potency is the fitted concentration of half-maximal effect; nearly all actives have a fitted effect of over 50% in size
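ADP (130 uM final) triggers the TbPYK reaction after compound addition; incubation is 45 min at room temperature. Kinase-Glo Plus is then added and luminescence imaged. Normalized data are fitted to concentration-effect curves.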
VACV Venus inh = vaccinia inhibition (Venus reporter) | Vaccinia virus Venus reporter expression, fluorescence | Potency, µM (top dose mostly 36.5 µM), without a hit: at the top dose activity change, negative = inhibition, most hits filed as inhibitors | hit rate 0.46% among 330,000 | AID 720580; calls by dose curve; tested in A549 cells; note: potency is the fitted concentration of half-maximal effect; nearly all actives have a fitted effect of over 30% in size
LmPK inh = LmPK (Leishmania mexicana) enzyme inhibition; Q27686; AID 1721; Potency, µM (highest dose often 57.5 µM), for the others: top-dose activity change, negative = inhibition, most hits filed as inhibitors; purified LmPK, Kinase-Glo ATP luminescence, 1 h; hit rate 0.37% among 290,000; note: potency is the fitted concentration of half-maximal effect
Target sequence (Q27686 whole entry, looked up): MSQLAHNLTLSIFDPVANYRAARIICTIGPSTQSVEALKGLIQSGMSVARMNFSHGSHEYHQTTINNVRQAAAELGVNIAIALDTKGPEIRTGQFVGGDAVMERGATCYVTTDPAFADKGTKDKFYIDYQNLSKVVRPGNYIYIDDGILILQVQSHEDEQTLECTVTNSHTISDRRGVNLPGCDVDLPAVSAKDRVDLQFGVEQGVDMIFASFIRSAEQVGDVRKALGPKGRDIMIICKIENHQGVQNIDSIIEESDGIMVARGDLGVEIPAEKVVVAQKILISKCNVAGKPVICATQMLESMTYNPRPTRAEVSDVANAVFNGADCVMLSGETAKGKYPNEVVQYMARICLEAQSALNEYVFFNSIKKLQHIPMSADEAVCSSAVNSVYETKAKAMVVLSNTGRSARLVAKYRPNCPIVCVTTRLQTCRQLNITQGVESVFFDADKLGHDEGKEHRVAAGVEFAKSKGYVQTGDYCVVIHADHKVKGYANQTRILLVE
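Purified LmPK (0.1 nM) converted ADP (0.1 mM) to ATP with PEP (0.5 mM) in imidazole buffer pH 7.2 with KCl and MgCl2, 1 h at room temperature. ATP was read by Kinase-Glo luminescence; data normalized to uninhibited and no-enzyme controls.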
Vaccinia mCherry = inhibitors of vaccinia virus infection (mCherry reporter signal) | Vaccinia virus mCherry reporter infection, fluorescence | Potency, µM (series often up to 36.5 µM), for inactives: at the highest dose activity change, negative = inhibition, actives largely listed as inhibitors | hit rate 0.63% among 310,000 | AID 720579; calls by dose curve; tested in A549 cells; note: potency is the fitted concentration of half-maximal effect; nearly all actives have a fitted effect of over 35% in size
HCMV inh = blocks human cytomegalovirus replication; HFF cells, HCMV-luciferase reporter, 72 h; hits give low values; activity change, negative = inhibition, % at 57.5 µM; hit rate 4.5% among 410,000; AID 1259415; in the data active = activity change below about -60%; inconclusive = no clear call, values can overlap the other calls; inactive = above about -39%
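Screen run at 2 compound doses on HFFs infected with reporter HCMV, MOI 1 PFU/cell. Luciferase activity from cell lysates at 72 h post infection gave inhibition relative to buffer-only and Salinomycin wells.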
Numbers without * were called inactive; i = inactive; ? = inconclusive; . = no result given; + = active, no number; ! = not confirmed by another sample; [ ] = another dose, or the depositor's remark. Most compounds without a hit are left out; they make up all but 5% or so of the library. Unless noted, calls come from the whole dose curve; as a rule, active = well fitted curve in the direction sought with a large enough effect; inconclusive = small, poorly fitted or top-dose-only effect, or another doubt; inactive = no such curve, though single readings can be large; an effect the other way counts as inactive or inconclusive. % is set by controls: 0 for no effect and ±100 for the full control effect.

SMILES	Tb PYK inh	VACV Venus inh	LmPK inh	Vaccinia mCherry	HCMV inh
O=C(O)COc1ccc(/C=C/c2ccc3cccc([N+](=O)[O-])c3n2)cc1	-6%	-4%	-1%	-15%	-30
COc1cc(NC(=O)CCS(=O)(=O)c2nc(-c3cccs3)cc(C(F)(F)F)n2)cc(OC)c1OC	1%	-23%	.	?	-98*
CCOC(=O)c1cc2[nH]c3ccccc3c2[n+](-c2ccc([N+](=O)[O-])cc2)c1N	-5%	-8%	2%	-16%	-91*
Cc1cc(NS(C)(=O)=O)c(=O)n(Cc2cccc(C(F)(F)F)c2)c1	-4%	-5%	.	i	5
CC(C)c1nnc(SCC(=O)N2CCN(C(=O)c3ccco3)CC2)n1N	-7%	-13%	0%	-15%	28
Cc1oc(C(C)(C)C)cc1C(=O)N1CCCC1C(=O)O (stereo not given)	3%	.	0%	.	23
CSc1ccccc1NC(=O)Nc1ccc(Cl)cc1	-28%	-12%	?	-2%	?
C=C1N(S(=O)(=O)C(F)(F)F)CCC12CN(S(=O)(=O)c1ccc(C)cc1)c1ccccc12 (stereo not given)	.	.	.	.	-70*
COc1cc(OC)c2c(c1)C(=O)c1cc(OC)cc(OC)c1C2=O	-7%	-15%	-2%	.	66
O=C(NCCc1ccccc1)C(=O)N/N=C/c1ccc2c(c1)OCO2	4%	?	0%	.	2
COc1cccc(-n2c(CCn3nc(C)c([N+](=O)[O-])c3C)n[nH]c2=S)c1	?	-5%	-20%	0%	2
CCCSc1nc2c(cnn2-c2ccc(C)cc2)c(=O)[nH]1	-1%	28µM*	-1%	?	?
CC(C)CC(=O)Nc1ccccc1N1CCCC1	-6%	0%	-1%	-15%	-78*
COc1ccc(Cc2nc(-c3ccccc3)no2)cc1	-1%	-3%	-1%	i	27
CCOCCSc1c(C)cnc2c1c(=O)n(C)c(=O)n2C	-2%	-6%[7.34 µM]	.	-15%[7.34 µM]	?
CCOC(=O)N1CCN(C(=O)COC(=O)CNC(=O)c2ccc(Cl)cc2Cl)CC1	1%	-7%	.	-19%	-24
COc1cc(OC)c(NC(=O)N2CCCn3nc(C)cc32)cc1Cl	-9%	-6%	.	-10%	-3
O=[N+]([O-])c1ccc(/C=[N+](\[O-])[C@@H]2CCCC[C@@H]2/[N+]([O-])=C/c2ccc([N+](=O)[O-])o2)o1	4%	-8%	6%	i	-98*
COc1ccccc1/C=C(\C)C(=O)c1c(C)cc(C)[nH]c1=O	14%	.	-4%	.	-36
C#CCSc1nnc(-c2ccc(C)cc2)o1	-4%	?	-2%	10µM*	18
COc1ccc(Nc2nnc(SCC(=O)/C=C3/N(C)c4ccccc4C3(C)C)s2)cc1	-17%	-9%	1%	-2%	-74*
O=C1/C(=C/c2ccccc2O)SC(=S)N1Cc1cccnc1	-22%	.	-3%	.	-78*
CC1CC(OCC(O)CN2CCCCC2C)CC(C)(C)C1 (stereo not given)	8%	-24%	-3%	-25%	-37
Cc1ccc(NC(=S)N=Nc2c(O)n(C)c3ccc(S(=O)(=O)N4CCOCC4)cc23)cc1	7%	-22%	-1%	-18%	-77*
CN1CCN(C(c2ccc(Cl)cc2)c2cc(Cl)c3cccnc3c2O)CC1 (stereo not given)	21%	-25%	11%	-27%	264
SMILES	Tb PYK inh	VACV Venus inh	LmPK inh	Vaccinia mCherry	HCMV inh
O=C(CCS(=O)(=O)c1ccccc1)Nc1nc(-c2ccc(F)cc2)cs1	-5%	?	6%	13µM*	0
COc1cc2c(=O)c(S(=O)(=O)c3ccc(F)cc3)cn(Cc3ccccc3C)c2cc1OC	49%	-12%	.	-9%	5
Cn1c(N)c(C(=O)COC(=O)C2CC(=O)N(Cc3ccccc3)C2)c(=O)n(C)c1=O (stereo not given)	2%	-14%	1%	-3%	1
CCNC(=S)NNC(=O)c1ccc(=O)n(Cc2ccccc2)c1	-1%	-3%	7%	5%	-14
Cc1ccc(NC(=O)C(=O)c2c(-c3ccccc3)cc3ccccn23)cc1S(=O)(=O)N1CCOCC1	.	.	18%	.	-76*
CCCCCCCCCCCC[N+](C)(C)Cc1ccccc1	-2%	.	.	.	.
S=C(Nc1cccc(Cl)c1Cl)NC1CCN(Cc2ccccc2)CC1	0%	-26%	-3%	?	-66*
O=C1C(Cl)=C(NCc2ccco2)C(=O)c2ccccc21	-8%	?	.	?	-86*
O=C(COC(=O)CCN1C(=O)/C(=C\C=C\c2ccccc2)SC1=S)Nc1cc(F)ccc1F	-12%	10%	0%	-6%	-62*
CC(C)CN(C(=O)CCC(=O)OCC(=O)N(C)c1ccccc1)c1c(N)n(CC(C)C)c(=O)[nH]c1=O	1%	-5%	.	-10%	-7
Cc1cccc(-n2ncc3c(N4CCN(c5ccccc5)CC4)ncnc32)c1	-4%[15.4 µM]	-7%	.	-10%	+
CCOc1ccc(C(=O)CN2C(=O)NC3(CCCCCC3)C2=O)cc1	6%	-10%	.	-17%	-5
Cc1ccc(S(=O)(=O)NCC2CCC(C(=O)NCCCN3CCCC3=O)CC2)cc1 (stereo not given)	3%	-13%	-9%	i	-62*
Cc1ccc(-n2c(C)cc(C(=O)CN3CCOCC3)c2C)cc1C	1%	.	-1%	.	0
Cc1cc(Nc2ccccc2)c2c([N+](=O)[O-])cc(C)c(C)c2n1	-1%	-24%	2%	.	-81*
Cc1ccccc1NCc1ccc(O)c2ncccc12	-16%	?	17%	?	-97*
COc1ccc(OC)c(NC(=O)c2cc(-c3cc(C)cc(C)c3O)n[nH]2)c1	-11%	-29%	8%	?	-68*
CCC(c1nnnn1-c1ccc(OC)cc1)N1CCC(n2c(=O)[nH]c3ccccc32)CC1 (stereo not given)	-4%	-1%	.	i	-6
Cc1ccc(CC(NC(=O)c2ccccc2)C(=O)N2CCCC2C(=O)O)cc1 (stereo not given)	2%	.	-9%	.	-107*
CC(C)N1CCc2c(sc(NC(=O)C3CCCCC3)c2C(N)=O)C1	2%	13µM*	1%	?	-79*
CC(Nc1ccc(-c2nc(-c3ccncc3)no2)cc1[N+](=O)[O-])c1ccccc1 (stereo not given)	-19%	-13%	.	-12%	22

High-throughput results as filed in PubChem BioAssay.
